Bioassay records as filed in PubChem.
HCV inhibitor: qHTS Assay for Inhibitors of Hepatitis C Virus (HCV). 340,000 tested, 3.4% active. Huh7.5.1 HCVcc-Cre infection, luciferase reporter, 44 h. Potency, µM (top dose mostly 41.8 µM), actives largely listed as inhibitors
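HCVcc-Cre virus at an moi near 0.5 was added right after compound to cells cultured 4 h from seeding (1,000 cells/well). Luciferase activity was determined 44 h later, 15 min after substrate addition at RT.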
Pf growth 96h: Primary qHTS for delayed death inhibitors of the malarial parasite plastid, 96 hour incubation; Potency, µM (doses to about 28.7 µM), most hits filed as inhibitors; 320,000 tested, 6.9% active; P. falciparum luciferase reporter growth, 96 h
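Plates of compound plus infected erythrocytes (2% hematocrit, 0.05% parasitemia final) incubate 96 hours, 37 C, 5% CO2. Detection reagent added; reduced luminescence from the parasites' luciferase reporter flags inhibition.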
AMA1-RON2 inh: qHTS for Inhibitors of AMA1-RON; Towards Development of Antimalarial Drug Lead: Primary Screen; Plasmodium falciparum AMA1 (3D7) - RON2 peptide interaction; 360,000 tested, 0.2% active; Potency, µM (top dose mostly 58.2 µM), hits mostly inhibitors; AlphaScreen AMA1-biotinylated RON2 peptide binding; also: nearly all actives have a fitted effect of over 45% in size
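AMA1 (3D7) with his tag at 25 nM final met compounds first, then biotinylated RON2 peptide at 25 nM; detection used donor plus acceptor beads, 10 µg/mL apiece, read by AlphaScreen after 30 min at room temperature.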
Pf growth 48h: Primary qHTS for delayed death inhibitors of the malarial parasite plastid, 48 hour incubation | P. falciparum luciferase growth in erythrocytes, 48 h | Potency, µM (titrated, usually from 28.7 µM), actives largely listed as inhibitors | 310,000 tested, 5.9% active | AID 504832, 2011
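Firefly luciferase activity from engineered P. falciparum reports growth; inhibitors lower the luminescent signal. Cultures contained 2% hematocrit erythrocytes at 0.1% final parasitemia.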
A number is an active result; i = inactive; ? = inconclusive; nt = no result shown; [ ] = remark or other dose. The list is not random: actives were taken first. Their share in the collection is about 11%. Calls follow the shape of the dose curve; as a rule, active = well fitted curve in the direction sought with a large enough effect; inconclusive = small, poorly fitted or top-dose-only effect, or another doubt; inactive = no such curve, though single readings can be large; an effect the other way counts as inactive or inconclusive.

SMILES | HCV inhibitor | Pf growth 96h | AMA1-RON2 inh | Pf growth 48h
COc1ccccc1N1CCN(Cc2cc(C)c(C)cc2O)CC1 | ? | 0.329µM | i | nt
O=C1CCN(S(=O)(=O)c2ccccc2)CCN1CCOCc1ccccc1 | i | 9.28µM | i | i
COc1cc(C2CC(=O)c3c([nH]c(C(=O)OCCOC(C)C)c3C)C2)cc(OC)c1OC (stereo unspecified) | ? | ? | i | 7.4µM
S=C(NCc1ccco1)NCC1CCCO1 (stereo unspecified) | i | i | i | i
Cc1cccc(OCCC(=O)NCC(=O)Nc2cccc(C)c2C)c1 | i | i | i | i
CCOC(=O)c1cc(C#N)c(N2CCOCC2)nc1-c1ccccc1 | i | i | i | i
COc1ccc(CCNC(=O)c2ccccc2C(=O)NCCc2ccc(OC)cc2)cc1 | i | nt | i | nt
CCC(=O)/C=C1/Sc2ccccc2N1CC | i | i | i | i
Cc1cccc(N2CC(O)(c3cccs3)[N+]3=C2CCCC3)c1 (stereo unspecified) | i | i | i | i
CCCCC(=O)Nc1nn(CC(C)C)c2nc3ccccc3cc12 | i | i | i | ?
CCOC(=O)N/N=C1\CCc2ccccc21 | i | i | i | i
O=c1[nH]cc(C(F)(F)F)cc1NS(=O)(=O)c1ccccc1[N+](=O)[O-] | i | i | i | ?
Cc1cc(OCC(=O)Nc2ccc(S(=O)(=O)N3CCN(C)CC3)cc2)cc(C)c1Cl | 11.2µM | i | i | ?
COC(=O)c1ccc([C@@H]2C[C@H]3CN(Cc4cccnc4)C(=O)[C@]34CCCN24)cc1 | i | 10µM | i | ?
COc1ccc(CC2(CO)COc3ccccc3C2=O)cc1 (stereo unspecified) | ? | nt | i | nt
CCOC(=O)N1CCN(C(=O)c2oc3ccc(S(=O)(=O)N4CC(C)CC(C)C4)cc3c2C)CC1 (stereo unspecified) | ? | nt | i | ?
O=C(NCC1(N2CCOCC2)CCCCC1)c1cccc(S(=O)(=O)Nc2ccc(F)cc2)c1 | i | ? | i | 10µM
CCOc1ccc(C(C)(C)C)cc1S(=O)(=O)N1CC(C)OC(C)C1 (stereo unspecified) | i | nt | i | 11.7µM
O=C1[C@H]2[C@@H](c3ccc(C(F)(F)F)cc3)N[C@]3(CCCN(Cc4ccc(C(F)(F)F)cc4)C3=O)[C@H]2C(=O)N1Cc1ccccc1 | nt | nt | i | nt
CN(c1cccc(NC(=O)c2ccc(N(C)S(=O)(=O)c3ccccc3)cc2)c1)S(C)(=O)=O | 8.9µM | i | i | ?
CSc1ccc(S(=O)(=O)N2CCC(C(=O)Nc3ccc(C(N)=O)cc3)CC2)cc1 | i | 4.7µM | i | i
CCc1cc(C(=O)N(C)CC(=O)Nc2c(Cl)cccc2Cl)sc1C | i | i | i[11.6 µM] | ?
O=C(NC1CCN(Cc2ccccc2)CC1)c1cc(S(=O)(=O)Nc2ccc(F)cc2)ccc1Cl | ? | 9.3µM | i | 9.3µM
CC#CC(=O)N1CCCC(Cc2cccc(OC)c2)(C(=O)OCC)C1 (stereo unspecified) | i | 6.6µM | i | ?
Cc1cc(C)c2c(N)c3cccc(C)c3nc2n1 | 13µM | 6.6µM | i | 4.1µM
SMILES | HCV inhibitor | Pf growth 96h | AMA1-RON2 inh | Pf growth 48h
CCCOc1ccc(C(=O)Nc2ccc(NC(=O)c3cccs3)cc2)cc1 | i | i | i | i
COc1ccc(S(=O)(=O)N2CCCC2)cc1C(=O)N1CCCCC1 | nt | i | i | i
COc1ccc(CNC(=O)CN2CCN(c3cccc(C)c3C)CC2)cc1 | 3.16µM | i | i | i
COc1ccc(CCNC(=O)c2c(O)c3ccccc3[nH]c2=O)cc1OC | i | i | i | ?
Cc1nn(-c2ccccc2)c(Cl)c1CN(C(=O)CCl)c1cccc2ccccc12 | ? | ? | i | 3.7µM
CSCCC(NC(=O)c1ccccc1Br)C(=O)Nc1ccc(C)cc1 (stereo unspecified) | i | ? | i | i
O=C(Nc1ccc(N2CCN(C(=O)c3ccco3)CC2)c(Cl)c1)c1cccs1 | ? | nt | i | 5.2µM
CC1(C2CC2)NC(=O)N(CC(=O)N2CCN(c3ccccc3)CC2)C1=O (stereo unspecified) | i | i | i | i
CC1CC(C)CN(CCCNC(=O)C2CCN(c3nnc(-n4cccc4)s3)CC2)C1 (stereo unspecified) | i | ? | i | i
C/C=C(/C)C(=O)OC1c2c(ccc3ccc(=O)oc23)OC(C)(C)C1OC(C)=O (stereo unspecified) | ? | ? | i | 8.3µM
COc1cc2c(cc1OC)C(c1ccccc1)N(C(=O)c1ccccc1)CC2 (stereo unspecified) | ? | i | i | ?
COC(=O)c1ccccc1NC(=S)N(Cc1ccc2c(c1)OCO2)Cc1cc2ccc(C)cc2[nH]c1=O | ? | ? | i | 9.3µM
CCOC(=O)C1(Cc2ccccc2)CCN(Cc2ccon2)CC1 | i | ? | i | ?
COc1ccccc1NC(=O)C(C)OC(=O)C1CC(=O)N(c2ccc3c(c2)OCCO3)C1 (stereo unspecified) | i | i | i | i
COc1ccc(S(=O)(=O)N(n2c(C)nnc2-n2nc(C)cc2C)S(=O)(=O)c2ccc(OC)cc2)cc1 | i | i | i | i
Cc1ccc(/C=C/C(=O)O)cc1S(=O)(=O)N1CCc2ccccc21 | i | i | i | i
CCN(C[C@H]1N[C@@](CC)(C(=O)OC)[C@H]2C(=O)N(C)C(=O)[C@@H]12)C(=O)Nc1ccc(C)cc1 | 3.2µM | nt | i | nt
COc1ccc(CCNC(=S)Nc2ccc(S(=O)(=O)Nc3ncccn3)cc2)cc1OC | i | i | i | i
O=C(c1ccc(COc2c(F)c(F)c(F)c(F)c2F)o1)N1CCOCC1 | i | 13µM | i | i
CN(c1ccccc1)S(=O)(=O)c1ccc(Cl)c(C(=O)NCC(c2ccco2)N2CCCC2)c1 (stereo unspecified) | ? | ? | i | ?
O=C(NC(=S)Nc1ccccc1[N+](=O)[O-])c1cncc(Br)c1 | i | 2.6µM | i | i
Cn1c(-c2ccccc2)c(C(=O)CCl)c2ccccc21 | 5.62µM | i | i | ?
COc1ccc(Br)c(/C=N/NC(=O)COc2ccc(-c3ccccc3)cc2)c1 | 7.9µM | i | i | ?
Nc1ncc(Br)cc1S(=O)(=O)NCCC(=O)N1CCN(c2ccccc2)CC1 | i | i | i | 6.6µM
CCOC(=O)C1=C(C)NC2=C(C(=O)CC(C)(C)C2)C1c1ccc2c(c1)CCCN2C (stereo unspecified) | ? | i | i | 13µM
SMILES | HCV inhibitor | Pf growth 96h | AMA1-RON2 inh | Pf growth 48h
COC(=O)C1=C(N)Oc2cc(C)n(CCc3ccccc3)c(=O)c2C1c1cccnc1 (stereo unspecified) | ? | ? | i | 10µM
CCOC(=O)COn1c(-n2nc(C)cc2C)nc2ccccc2c1=O | i | 1.5µM | i | 3.7µM
CCN(C)C1CN(Cc2cn(CCCOC)nn2)S(=O)(=O)C1 (stereo unspecified) | nt | nt | i | nt
Cc1cc(Br)ccc1NC(=S)NCCc1ccccc1 | i | 12µM | i | i
O=C(Nc1ccccc1OC(F)F)c1ccc(S(=O)(=O)N2CCOCC2)cc1 | nt | i | i | i
CCOc1ccc(C(=O)NCc2ccco2)cc1 | i | i | i | nt
